Inconclusive results are not listed. Where a call stands in place of a potency, no number is given. The source made the active and inactive calls. Calls follow the shape of the dose curve; as a rule, active = well fitted inhibition curve with a large enough effect; inconclusive = small, poorly fitted or top-dose-only effect; inactive = flat fitted curve, though single readings scatter.
What was measured:
Assay in all cases: qHTS profiling for inhibitors of Plasmodium falciparum proliferation (AID 504749); also: nearly all actives have a fitted effect of over 60% in size
Conditions in all cases: P. falciparum in erythrocytes, SYBR Green DNA, 72 h; series mostly up to 28.7 µM
[1] = tested on: CP238
In short: (§1)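 Fluorescence of SYBR Green-bound parasite DNA, read at 485/535 nm, served as the growth measure. Infected erythrocytes were cultured with compound 72 h; artemisinin (0.29 uM) and DMSO wells defined the normalization range.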

[2] = tested on: CP247
In short: as §1

[3] = tested on: CP250
In short: as §1

[4] = tested on: CP252
In short: as §1

[5] = tested on: CP256
In short: as §1

[6] = tested on: CP260
In short: as §1

[7] = tested on: CP262
In short: as §1

[8] = tested on: CP265
In short: as §1

[9] = tested on: CP266
In short: as §1

[10] = tested on: CP268
In short: as §1

[11] = tested on: CP269
In short: as §1

[12] = tested on: CP286
In short: as §1

[13] = tested on: CP291
In short: as §1

[14] = tested on: CP297
In short: as §1

[15] = tested on: CP305
In short: as §1

[16] = tested on: CP315
In short: as §1

[17] = tested on: CP325
In short: as §1

[18] = tested on: CP329
In short: as §1

[19] = tested on: CP335
In short: as §1

[20] = tested on: DFO2036
In short: as §1
Potency is read from the fitted curve at half-maximal effect.

| SMILES | Potency [1] | Potency [2] | Potency [3] | Potency [4] | Potency [5] | Potency [6] | Potency [7] | Potency [8] | Potency [9] | Potency [10] | Potency [11] | Potency [12] | Potency [13] | Potency [14] | Potency [15] | Potency [16] | Potency [17] | Potency [18] | Potency [19] | Potency [20] |
| --- | --- | --- | --- | --- | --- | --- | --- | --- | --- | --- | --- | --- | --- | --- | --- | --- | --- | --- | --- | --- |
| O=P1(NCCCl)OCCCN1CCCl (configuration not stated) | inactive | inactive | inactive | inactive | inactive | inactive | inactive | inactive | inactive | inactive | inactive | inactive | inactive | inactive | inactive | inactive | inactive | inactive | inactive | inactive |
| CC1OC(C)OC(C)O1 (configuration not stated) | inactive | inactive | inactive | inactive | inactive | inactive | inactive | inactive | inactive | inactive | inactive | inactive | inactive | inactive | inactive | inactive | inactive | inactive | inactive | inactive |
| NCC1(CC(=O)O)CCCCC1 | inactive | inactive | inactive | inactive | inactive | inactive | inactive | inactive | inactive | inactive | inactive | inactive | inactive | inactive | inactive | inactive | inactive | inactive |  | inactive |
| NCC(CC(=O)O)c1ccc(Cl)cc1 (configuration not stated) | inactive | inactive | inactive | inactive | inactive | inactive | inactive | inactive | inactive | inactive | inactive | inactive | inactive | inactive | inactive | inactive | inactive | inactive | inactive | inactive |
| CCCC(C)(COC(N)=O)COC(=O)NC(C)C (configuration not stated) | inactive | inactive | inactive | inactive | inactive | inactive | inactive | inactive | inactive | inactive | inactive | inactive | inactive | inactive | inactive | inactive | inactive | inactive | inactive | inactive |
| CC[N+](CC)(CC)CC | inactive | inactive | inactive | inactive | inactive | inactive | inactive | inactive | inactive | inactive | inactive | inactive | inactive | inactive | inactive | inactive | inactive | inactive | inactive | inactive |
| CCN(C(C)=O)c1cccc(-c2ccnc3c(C#N)cnn23)c1 | inactive | inactive | inactive | inactive | inactive | inactive | inactive | inactive | inactive | inactive | inactive | inactive | inactive |  | inactive | inactive | inactive | inactive | inactive | inactive |
| CC(C)NCC(O)c1ccccc1Cl (configuration not stated) |  |  |  |  |  | 11.2 µM (active) |  |  | inactive |  |  | 10 µM (active) |  | 15.1 µM (active) |  | inactive |  | inactive |  |  |
| CCC(C(N)=O)N1CCCC1=O (configuration not stated) | inactive | inactive | inactive | inactive | inactive | inactive |  | inactive | inactive | inactive | inactive | inactive | inactive | inactive | inactive | inactive | inactive | inactive | inactive | inactive |
| CCCC1CCCCN1 (configuration not stated) | inactive |  |  | inactive | inactive | inactive | inactive | inactive |  | inactive | inactive | inactive | inactive | inactive | inactive | inactive | inactive | inactive | inactive | inactive |
| CCC1(C2=NCCN2)Cc2ccccc2O1 (configuration not stated) |  |  |  |  |  |  | inactive |  |  |  |  |  |  | 9.53 µM (active) |  |  |  |  | 8.49 µM (active) |  |
| O=C1NCN(c2ccccc2)C12CCN(CC1COc3ccccc3O1)CC2 (configuration not stated) | inactive | inactive | inactive | inactive | inactive |  | inactive | inactive | inactive | inactive | inactive | inactive | inactive | inactive | inactive | inactive | inactive | inactive | inactive | inactive |
| C=C1CC[C@@]2(O)[C@H]3Cc4ccc(O)c5c4[C@@]2(CCN3CC2CC2)[C@H]1O5 | inactive | inactive | inactive | inactive | inactive |  | inactive | inactive | inactive | inactive | inactive | inactive | inactive | inactive | inactive | inactive | inactive | inactive | inactive | inactive |
| FC(F)(F)c1cccc(C2=CCN(CCc3ccc4ccccc4c3)CC2)c1 | inactive | inactive | inactive | inactive |  | inactive | inactive | inactive | inactive |  | inactive | inactive | inactive | inactive | inactive | inactive | inactive | inactive | inactive | inactive |
| CCN(CC)CCOC(=O)C(O)(c1ccccc1)c1ccccc1 | inactive | inactive | inactive | inactive |  | inactive | inactive | inactive | inactive | inactive | inactive | inactive | inactive |  | inactive | inactive | inactive | inactive |  | inactive |
| CCCN1CCC[C@@H]2Cc3[nH]ncc3C[C@H]21 |  |  |  |  |  |  | inactive |  | inactive | inactive | inactive |  | inactive | inactive | inactive | inactive | inactive | inactive | inactive |  |

From PubChem BioAssay (NCATS)
